# Several values for one entry are separate records, joined by “and”; a condition that tells them apart may be missing. Equal entries are not always repeated. Records with an inconclusive call do not appear. Some compounds were tested as several samples or in several runs, with calls that do not always agree. Activity calls are given as the source filed them. Calls come from the whole dose curve.
# Assay: Primary qHTS to identify inhibitors of SARS-CoV-2 cell entry (AID 1645846); note: nearly all actives have a fitted effect of over 45% in size
# Conditions: SARS-CoV-2 pseudovirus cell entry assay, luminescence; activity change, negative = inhibition: at 57.1 µM (top of the series) unless noted; series mostly up to 57.1 µM
# How it was run: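 Luminescence readout (Bright-Glo luciferase) 48 h after pseudoparticle addition. HEK293-ACE2 cells, 1500/well; compound pre-incubation 1 h; Normalized to spike PP and bald PP.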
# Potency is the fitted concentration of half-maximal effect.
Compound,"activity change, negative = inhibition",Potency,outcome
NC(=O)c1ccc(N(C(N)=O)c2c(F)cccc2F)nc1-c1ccc(F)cc1F,-20.8%,,
C[C@@H]1CCN(C(=O)CC#N)C[C@@H]1N(C)c1ncnc2[nH]ccc12,-1.42%,,
Fc1cc(-c2cccc3ncc(-c4cnn(C5CCNCC5)c4)nc23)cc(F)c1CN1CCOCC1,,12.6 µM (active),
OCCn1cc(-c2cnc3nnn(Cc4ccc5ncccc5c4)c3n2)cn1,,,inactive
Nc1ccccc1NC(=O)c1ccc(CNC(=O)OCc2cccnc2)cc1,,,inactive
CCC(C)(Oc1ccc(C2(c3ccc(OC(C)(CC)C(=O)O)cc3)CCCCC2)cc1)C(=O)O (stereo not given),,inactive,
CC(=O)N[C@@H](Cc1ccc(O)cc1)C(=O)O,,,inactive
COc1ccc(-c2c(-c3ccc(O)cc3O)n[nH]c2C)cc1,-56.7%,,
COc1c(N2CCNC(C)C2)c(F)cc2c(=O)c(C(=O)O)cn(C3CC3)c12 (stereo not given),-3.63% and -6.19%,,
O=C(O)CCC1CCC(c2cc(F)ccc2F)(S(=O)(=O)c2ccc(Cl)cc2)CC1 (stereo not given),-2.05%,,
CC(=O)OCCN1C(=O)c2c(C)nc3ccc(S(=O)(=O)N4CCOCC4)cc3c2C1=O,2.17%,,
NCCCC(N)(C(=O)O)C(F)F (stereo not given),,inactive,
CC(C)[C@H](CO)Nc1nc(Nc2ccc(C(=O)O)c(Cl)c2)c2ncn(C(C)C)c2n1,-17.7%,,
Nc1nc2c(ncn2CCC(CO)CO)c(=O)[nH]1,-17.9%,,
CC(C)(Sc1ccc(CCN(CCCCC2CCCCC2)C(=O)NC2CCCCC2)cc1)C(=O)O,4.91%,,
COc1c(Cl)cc2c([nH]c3cnccc32)c1NC(=O)c1cccnc1C,-30.2%,,
CN[C@@H](C)C(=O)N[C@H]1CCCC[C@H]2CC[C@@H](C(=O)N[C@@H](c3ccccc3)c3cn(CCCCc4ccc(CCCCn5cc([C@@H](NC(=O)[C@@H]6CC[C@@H]7CCCC[C@H](NC(=O)[C@H](C)NC)C(=O)N76)c6ccccc6)nn5)cc4)nn3)N2C1=O,-12%,,
CN(C)CC/C=C1/c2ccccc2COc2ccc(CC(=O)O)cc21,-14.5%,,inactive
C[C@@H](Oc1cc(-c2cnn(C3CCNCC3)c2)cnc1N)c1c(Cl)ccc(F)c1Cl,,11.2 µM (active),

Compound,"activity change, negative = inhibition",Potency,outcome
CCCCCCCCCCCCCC(=O)OC(C)C,,,inactive
COc1cc2c(cc1OC)CC(=O)N(CCCN(C)C[C@H]1Cc3cc(OC)c(OC)cc31)CC2,-5.42% and -13.8%,,
CNCc1ccc(-c2[nH]c3cc(F)cc4c3c2CCNC4=O)cc1,-28.3%,,
C1Cc2[nH]nc(-c3nn[nH]n3)c2C1,4.96%,,
O=C(Nc1ccccc1-c1cn2c(CN3CCNCC3)csc2n1)c1cnc2ccccc2n1,,7.94 µM (active),
Cc1ccccc1N=Nc1ccc(N=Nc2c(O)ccc3ccccc23)c(C)c1,-23%,,
Fc1ccc(Cl)cc1-c1nc(Nc2ccncc2)c2nccnc2n1,-13.6%,,
COC(=O)c1ccc2c(C(=Nc3ccc(N(C)C(=O)CN4CCN(C)CC4)cc3)c3ccccc3)c(O)[nH]c2c1,-18.4%,17.8 µM (active),
Cc1ccc(C(=O)Nc2ccc(CN3CCN(C)CC3)c(C(F)(F)F)c2)cc1C#Cc1cnc2cccnn12,,8.91 µM (active),
CC(C)(C(=O)NCC(F)(F)C(F)(F)F)C(=O)N[C@@H]1C(=O)Nc2ccccc2-c2ccccc21,-16.5%,,
CC(C)CCCC(C)CCCC(C)CCCCC(C)CCCC(C)CCCC(C)C (stereo not given),-16.5%,,
Cc1ccnc(NS(=O)(=O)c2ccc(NC(=O)Nc3ccc(S(=O)(=O)Nc4nccc(C)n4)cc3)cc2)n1,-16.3%,,
CC[C@H](Nc1ncnc2nc[nH]c12)c1nc2cccc(F)c2c(=O)n1-c1ccccc1,-11%,,
CC(C)C[C@H](NC(=O)[C@@H](O)[C@H](N)Cc1ccccc1)C(=O)O,-29.5%,,
CS(=O)(=O)Nc1ccc([N+](=O)[O-])cc1Oc1ccccc1,-13.1% and -8.45%,,
CCOC(=O)C(C)Oc1cccc2c(=O)n(CC(=O)Nc3ccc4c(c3)OCCO4)ccc12 (stereo not given),-0.424%,,
Nc1nc(-c2nn(Cc3ccccc3F)c3ncccc23)nc(N)c1N1CCOCC1,,,inactive [at 27.1 µM]
c1ccc(-c2nn3c(c2-c2ccnc4cc(OCCN5CCOCC5)ccc24)CCC3)nc1,3.16%,,
C=C1C(=CC=C2CCC[C@]3(C)[C@@H]([C@H](C)C=C[C@H](C)C(C)C)CC[C@@H]23)C[C@@H](O)C[C@@H]1O,,,inactive

# Reference: PubChem BioAssay (NCATS)
